# From PubChem BioAssay AID1851 (National Center for Advancing Translational Sciences (NCATS), 2009)
# Where “and” joins values, the source holds several entries; their conditions need not be identical. Equal values may be shown once. Screen size: about 16,000 compounds; about 4,000 (25%) were called active. About 26% were inconclusive and are not listed. A selection follows. Unmarked numbers belong to inactive results. Calls come from the whole dose curve; as a rule, active = well fitted curve in the direction sought with a large enough effect; inconclusive = small, poorly fitted or top-dose-only effect, or effect the other way; inactive = no such curve, though single readings can be large or run the other way.
# Molecular target: Cytochrome P450 2C9 (Homo sapiens) (UniProt P11712)
# Sequence (P11712 whole entry, looked up): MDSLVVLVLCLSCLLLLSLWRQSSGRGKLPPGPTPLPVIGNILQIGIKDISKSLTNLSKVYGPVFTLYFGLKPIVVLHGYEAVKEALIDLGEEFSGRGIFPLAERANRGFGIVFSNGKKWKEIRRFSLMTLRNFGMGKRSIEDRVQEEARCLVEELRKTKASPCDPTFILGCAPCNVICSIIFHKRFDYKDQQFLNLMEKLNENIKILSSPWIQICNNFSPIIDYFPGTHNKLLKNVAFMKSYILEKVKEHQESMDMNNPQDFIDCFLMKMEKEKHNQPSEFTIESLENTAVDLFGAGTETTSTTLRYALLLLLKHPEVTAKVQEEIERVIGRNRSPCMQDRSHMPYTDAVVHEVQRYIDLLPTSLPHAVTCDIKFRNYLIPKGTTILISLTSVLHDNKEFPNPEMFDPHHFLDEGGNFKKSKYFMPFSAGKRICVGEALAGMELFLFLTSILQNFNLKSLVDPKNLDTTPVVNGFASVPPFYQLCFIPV
# Test: Cytochrome panel assay with activity outcomes
# Settings: recombinant CYP, pro-luciferin dealkylation, luminescence, p450-cyp2c9; series mostly up to 57.1 µM; activity, negative = inhibition: at the top concentration
# % is set by controls: 0 for no effect and ±100 for the full control effect.
SMILES,"activity, negative = inhibition",AC50
CCSc1nnc(-c2ccc(Cl)cc2)c2ccccc12,,2 µM (active)
CC(=O)c1c(N=CN(C)C)nc(C)nc1-c1ccccc1,-16%,
Cc1cc(NC(=O)C2C3C(=O)N(Cc4ccc(Cl)cc4)C(C(=O)NC(C)(C)C)C34C=CC2(C)O4)no1 (configuration not stated),-51.8%,
C/C(CC(=O)NC1CCCC1)=N\NC(=O)Cc1cccs1,,inactive
CCC(=O)c1ccc(OCC(O)CN2CCCCC2)cc1 (configuration not stated),0.273%,
COc1ccc(OC)c(C(=O)CSc2nnc(Cc3cccs3)n2CCc2ccccc2)c1,,1.58 µM (active)
NS(=O)(=O)c1ccc(NC(=O)Nc2cccc3ccccc23)cc1,-9.47% [at 11.4 µM],
CCOC(=O)c1sc2nc3c(cc2c1N)COC(C(C)C)C3 (configuration not stated),-14.7%,
CCS(=O)(=O)N1CCC(C(=O)NCc2ccc(F)cc2Cl)CC1,21.2%,
FC(F)(F)c1ccccc1-c1cc(NCc2cccnc2)ncn1,16.9% [at 2.29 µM],
C/C(=N\Nc1nnc(C)c(=O)[nH]1)C(=O)O,23.7%,
COc1ccc([C@H](O)c2ccccn2)cc1,-12.5% [at 11.4 µM],
CC(C)c1ccc(/C=N/NC(=O)CN(c2cccc(Cl)c2Cl)S(C)(=O)=O)cc1,,8.91 µM (active)
Cc1ccc(NCCC(=O)c2ccc(Cl)c(Cl)c2)cc1,-17.4%,
O=C(Nc1cccc2nsnc12)c1ccc(-c2cccc(Cl)c2)o1,-23.8%,
CC(C)OC(=O)c1nnn(-c2nonc2N)c1CSc1ccccn1,,1.58 µM (active)
CC(=O)Nc1ccccc1C(=O)C(=O)O,-6.65%,
CCOc1ccc(NC(=O)c2ccc(OC)cc2)cc1,-18.5%,
O=C(O)c1cc(-c2ccc3cc4c(cc3c2)OCO4)nc2ccccc12,-17.1% [at 11.4 µM],
O=C1[C@H]2CCn3c(=O)n(-c4ccccc4)c(=O)n3[C@H]2[C@H](O)[C@H]2O[C@@H]12,-4.73% [at 11.4 µM],
CCCC/C=C/C(NC(=O)c1ccccc1)c1ccccc1 (configuration not stated),,10 µM (active)
OC1CC2CC[C@H](C1)N2CCCN1c2ccccc2Sc2ccc(Cl)cc21 (some centres not stated),8.65% [at 11.4 µM],
c1ccc2c(CSCCc3ccncc3)cccc2c1,,0.0631 µM (active)

SMILES,"activity, negative = inhibition",AC50
CCOCCn1c(CN(Cc2ccccc2)Cc2ccccc2)nc2c1c(=O)[nH]c(=O)n2C,,7.94 µM (active)
COC(=O)c1cc2n(n1)CCN(Cc1ccccc1F)C2=O,,10 µM (active)
Cc1ccc(C2C(C(=O)c3sc(C)nc3C)=C(O)C(=O)N2CCN2CCOCC2)o1 (configuration not stated),12.4%,
Cc1noc(C)c1-c1nccc(N2CCOCC2)n1,7.39% [at 2.29 µM],
COCCn1c(=O)c(C)nc2cnc(Oc3cccc(Cl)c3)nc21,,12.6 µM (active)
CCN(CC)C(=O)Cn1cnc([N+](=O)[O-])n1,-10.1%,
C#CCn1c(=O)c2c(ncn2C)n(C)c1=O,3.22%,
c1csc(CNc2ncnc3ccc(-c4ccoc4)cc23)c1,0.0121% [at 2.29 µM],
Cc1ccc(S(=O)(=O)N[C@H]2COC(=O)C/C=C\[C@@H](C)[C@H](NS(=O)(=O)c3ccc(C)cc3)COC(=O)C/C=C\[C@H]2C)cc1,0.307% [at 11.4 µM],
CS(=O)(=O)Nc1cccc(-c2ccc3ncnc(NC4CCNCC4)c3c2)c1,-5.87% [at 2.29 µM],
OC[C@@H]1O[C@@H](N2CCN([C@@H]3O[C@@H](CO)[C@@H](O)[C@H](O)[C@H]3O)CC2)[C@@H](O)[C@H](O)[C@H]1O,7.18% [at 11.4 µM],
COC(=O)C/C=C1\c2ccccc2[C@H](OC)[C@H]1C,15.8% [at 11.4 µM],
COc1ccc(-c2nc3cnc(N4CCN(C)CC4)nc3n(CCC#N)c2=O)cc1,1.14%,
O=C(Cc1ccccc1I)Nc1ccccc1,,25.1 µM (active)
CC(=O)N(/N=C1\Sc2ccccc2C1=O)c1ccccc1,-1.76%,
CCOC(=O)C1=C(C)C(c2ccccc2OC)NC(=S)N1 (configuration not stated),,15.8 µM (active)
COC(=O)C/C=C\[C@H](C)[C@@H](OC)c1ccccc1Br,-6.68% [at 11.4 µM],
N[C@H](C(=O)O)c1ccc(C(=O)O)cc1,-2.88%,
N#Cc1ccc(CN2CCC3(CC2)CCN(C(=O)c2ccncc2)CC3)cc1,-1.7%,
O=C(NCCc1ccccc1)N1c2ccccc2Sc2ccccc21,,12.6 µM (active)
O=C(NCCCN1CCCC1=O)c1ccc(CNS(=O)(=O)c2ccc(F)cc2)cc1,-31.1%,
COc1ccc(N2CCN(C(=N)/C(C(C)=O)=C(\C)O)CC2)cc1,-13.8%,
Cc1cc(C)c(Cn2cnc(-c3ccc([N+](=O)[O-])cc3)c2)c(C)c1,,12.6 µM (active)

SMILES,"activity, negative = inhibition",AC50
O=C(O)c1c(Cl)c(Cl)c(Cl)c(Cl)c1C(=O)Nc1ccc2cn[nH]c2c1,,0.0794 µM (active)
CCCCOC(=O)c1ccc(O)cc1,-30% [at 25.6 µM],
CCOC(OCC)P(=O)(O)CCCNCc1ccc(Cl)c(Cl)c1,6.63%,
COC(=O)[C@@]1(Cc2ccc(F)cc2)[C@H]2c3cc(C(=O)N(C)C)n(Cc4c(CO)[nH]cc(C)c4=O)c3C[C@H]2CN1C(=O)c1ccccc1,,10 µM (active)
COc1ccc(C(=O)N2CC3(CC(c4cccc([N+](=O)[O-])c4)=NO3)C[C@H]2C(=O)NCC(N)=O)cc1 (some centres not stated),-29.6%,
NC(=O)/C(=N\OC(=O)c1ccco1)c1nc(-c2ccc(Br)cc2)cs1,58.2%,
Cc1cccc(NC(=O)CSc2nnnn2C)n1,-12.2%,
Cn1c(=O)c2c(n(Cc3ccccc3)c1=O)NC(=O)C2CC(=O)NCc1cccc(Cl)c1 (configuration not stated),,12.6 µM (active)
CC(=O)Oc1ccc2ccccc2c1C(NC(=O)Cc1ccccc1)c1ccc(Cl)cc1 (configuration not stated),,1.78 µM (active)
COc1ccccc1CNC(=O)c1cc2c(C)nn(Cc3ccc(F)cc3)c2s1,,2.24 µM (active)
Cc1nc2c(n1C1CCCCC1)C(=O)c1ccccc1C2=O,,15.8 µM (active)
CC1(C)CC(=O)C(CCCN2C(=O)c3ccccc3C2=O)C(=O)C1,,17.8 µM (active)
C#CCn1c(S(=O)(=O)Cc2ccc(OC)cc2)nc(-c2ccccc2)c1-c1ccccc1,,2.82 µM (active)
O=C1NCCCC1C(=O)Nc1ccccc1C(F)(F)F (configuration not stated),-18.4%,
O=C(O)CSSCC(=O)O,22.5% [at 11.4 µM],
Cc1cc(N)n(-c2ccccc2)n1,1.19%,
O=C(O)c1nnsc1-c1csnn1,-13.9% [at 11.4 µM],
CN1CCN(c2nc(-c3ccccc3)cc(C(F)(F)F)n2)CC1,-8.43%,
OC(COCC1COc2ccccc2O1)CN1CCc2ccccc2C1 (configuration not stated),-24.8%,
Cn1cccc1C(=O)N1CCC2(CC1)CCN(c1ncccn1)CC2,5.06%,
O=[N+]([O-])c1cccc(-c2nc(-c3ccccc3)c(-c3cccs3)[nH]2)c1,-24.6%,
Cc1ccccc1-c1nc(NC2CC2)c2ccccc2n1,3.04% [at 2.29 µM],
CO[C@@H]1COC(=O)[C@@H](CCSC)NC(=O)C/C=C\[C@@H](C)COC(=O)CCC[C@H]1C,-5.5% [at 11.4 µM],

SMILES,"activity, negative = inhibition",AC50
O=C(O)c1cc2c(o1)CCC/C2=N\O,-26.6%,
Brc1ccc(-c2nnc(-c3ccccc3)c(N3CCSCC3)n2)cc1,,10 µM (active)
Cc1ccc2c(CC(=O)OCc3cc(=O)n4c(n3)sc3ccccc34)coc2c1,,7.94 µM (active)
Cc1cc(OC(=O)c2ccccc2Br)cc(=O)n1C,5.05%,
C#CCCCO/N=C1/C[C@@H](O)[C@@H](O)[C@@H]2[C@@H]3C(=O)N(CCC(=O)OCC)C(=O)[C@H]3CC[C@@H]12,2.98% [at 11.4 µM],
Cc1occc1C(=O)NNC(=O)c1ccc(F)cc1,-15.1%,
C/C(CCN1CCCCc2nc(C)c(C)cc21)=N\O[C@@H](C)c1cn([C@H](CO)Cc2ccccc2)nn1,6.66% [at 11.4 µM] and -0.809% [at 11.4 µM],
CC(Sc1nc(NCc2ccccc2)nc(N(C)C)n1)C(=O)Nc1ccccc1 (configuration not stated),,0.562 µM (active)
C=CC[C@@H](C(=O)O)c1ccccc1,-1.11% [at 11.4 µM],
CN(Cc1ccco1)c1cc(-c2cccc(NS(C)(=O)=O)c2)ncn1,-0.0487% [at 2.29 µM],
Brc1cc2c(cc1/C=N/Nc1nc(N3CCCC3)nc(N3CCOCC3)n1)OCO2,,7.08 µM (active)
COc1ccc(CCn2c(=N)c(C(=O)NCc3ccco3)cc3c(=O)n4ccccc4nc32)cc1,,20 µM (active)
Cc1ccc(C(c2ccc(C)o2)c2cccc([N+](=O)[O-])c2O)o1,,1.26 µM (active)
CCc1cc2cc(C)c(C)cc2nc1SCC(=O)NNC(=O)c1ccco1,2.57%,
CO/N=C\[C@@H](C)[C@H](OCc1ccccc1)C(C)C,-6.92% [at 11.4 µM],
Cc1c(Cl)cnc(NC(=O)COC(=O)CCS(=O)(=O)c2ccccc2)c1Cl,-33.3%,
O=C(c1cccc(F)c1)N1CCC[C@@]2(CCN(Cc3nccs3)C2)C1,,10 µM (active)
O=C(O)Cc1ccc2ocnc2c1,-22.7%,
CCOC(=O)C(=CNCC(=O)O)C(=O)OCC,-3.32%,
Nc1ccc(CCNc2ncnc3c2ncn3[C@@H]2O[C@@H](CO)[C@H](O)[C@@H]2O)cc1,-10.3%,
CC(C)CC(C(=O)NCC1CCCO1)N(C(=O)Cn1nnc(-c2ccc(F)cc2)n1)c1ccccc1F (configuration not stated),,11.2 µM (active)
C/C(=N\NC(=O)c1cccc(F)c1)c1ccc(Br)s1,20.8%,
CCCCN(C)CCCNC(=O)CCn1nc(-c2ccccc2)ccc1=O,-20.5%,
